# An excerpt weighted towards active compounds, which were near 0.92% of everything screened.
# BLM inh: blocks DNA unwinding by human BLM helicase. recombinant BLM DNA unwinding, fluorescence dequenching. 0.2% of 350,000 active. Potency, µM (doses to about 56.1 µM), for the others: at the highest dose activity change, negative = inhibition, hits mostly inhibitors. P54132;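 also: plate controls were vehicle for no effect and no enzyme for full effect; nearly all actives have a fitted effect of over 35% in size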
# FEN1 inhibitor: blocks human flap endonuclease 1; P39748; Recombinant FEN1 flap cleavage, fluorescence, 15 min; Potency, µM (doses to about 114 µM), inactives show at the top dose activity change, negative = inhibition, hits mostly inhibitors; 0.35% of 390,000 active; also: nearly all actives have a fitted effect of over 65% in size
# Target sequence (P39748 whole entry, looked up): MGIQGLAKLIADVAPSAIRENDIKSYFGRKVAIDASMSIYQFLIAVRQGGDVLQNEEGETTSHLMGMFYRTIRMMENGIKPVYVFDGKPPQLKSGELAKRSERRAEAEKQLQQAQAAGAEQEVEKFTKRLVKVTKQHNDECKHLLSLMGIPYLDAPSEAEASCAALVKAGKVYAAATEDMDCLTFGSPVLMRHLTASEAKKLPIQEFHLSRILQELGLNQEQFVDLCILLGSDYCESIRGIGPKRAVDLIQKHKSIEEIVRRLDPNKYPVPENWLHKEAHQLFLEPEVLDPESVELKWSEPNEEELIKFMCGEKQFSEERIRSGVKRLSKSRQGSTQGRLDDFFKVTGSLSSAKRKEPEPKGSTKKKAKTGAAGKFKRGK
#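 Recombinant FEN1 (10 nM) was preincubated with pin-transferred compounds for 15 min at room temperature, then flap DNA substrate (50 nM final) was added. Plates were read at 0 and 15 min, and normalized concentration–response data were fitted to a four-parameter Hill equation.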
# TDP1 inh: inhibitors of human tyrosyl-DNA phosphodiesterase TDP1. recombinant TDP1, AlphaScreen DNA substrate cleavage. Potency, µM (doses to about 130 µM), for inactives: at the highest dose activity change, negative = inhibition, actives largely listed as inhibitors. 0.28% of 350,000 active; also: nearly all actives have a fitted effect of over 40% in size
#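 Tdp1 1 nM final; 15 min RT w/ cpd; substrate 15 nM, 5 min; beads 10 ug/ml, 10 min; AlphaScreen read. Neg ctrl: no enzyme.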
# RECQ1 inh-1: inhibitors of human RECQ1 DNA helicase; P46063; 0.54% of 240,000 active; Potency, µM (series often up to 57.3 µM), inactives show at the top dose activity, negative = inhibition, usual class: inhibitors; RECQ1 DNA unwinding, red fluorescence kinetic read;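 also: plate controls were vehicle for no effect and no enzyme for full effect; nearly all actives have a fitted effect of over 30% in size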
#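 RECQ1T1 50 nM; forked duplex (20 bp + 30-nt ss tails) 200 nM, ATP 2 mM final; pH 8.0, 2 mM MgCl2, 2.5 ug/ml poly(dI-dC); 15 min compound preincubation; discontinuous kinetic read over 2 h at RT.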
# APE1 inh: blocks human APE1 abasic DNA cleavage; recombinant APE1, TAMRA/BHQ-2 abasic DNA cleavage fluorescence; 0.35% of 350,000 active; Potency, µM (top dose mostly 65.8 µM), for inactives: at the top dose activity change, negative = inhibition, hits mostly inhibitors;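 also: plate controls were vehicle for no effect and reference inhibitor for full effect; nearly all actives have a fitted effect of over 55% in size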
# Target sequence (P27695 whole entry, looked up): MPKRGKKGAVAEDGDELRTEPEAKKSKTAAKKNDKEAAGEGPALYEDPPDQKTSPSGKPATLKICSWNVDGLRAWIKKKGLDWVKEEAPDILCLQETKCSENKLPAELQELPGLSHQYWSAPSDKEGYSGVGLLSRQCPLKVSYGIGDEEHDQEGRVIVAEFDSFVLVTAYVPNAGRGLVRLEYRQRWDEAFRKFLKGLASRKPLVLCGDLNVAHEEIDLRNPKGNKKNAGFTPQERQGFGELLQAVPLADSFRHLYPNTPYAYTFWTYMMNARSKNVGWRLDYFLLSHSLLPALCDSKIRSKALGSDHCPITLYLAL
#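 Step 1: APE1 (0.75 nM) with compound, 15 min RT. Step 2: add 50 nM fluorophore/quencher THF duplex. Step 3: three fluorescence reads 60 s apart (525/598 nm); read 3 minus read 1 = reaction progress.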
# RECQ1 conf: confirmation of human RECQ1 helicase inhibitors; shares compounds with RECQ1 inh-1; RECQ1 helicase DNA unwinding, fluorescence; Potency, µM (doses to about 229 µM), for the others: at the highest dose activity change, negative = inhibition, most hits filed as inhibitors; 28% of 610 active; AID 2708; also: nearly all actives have a fitted effect of over 45% in size
# RECQ1 ADP FP: displaces ADP in a fluorescence polarization counter-screen for RECQ1 hits; shares compounds with RECQ1 inh-1; ADP fluorescence polarization displacement counterscreen; Potency, µM (highest dose often 228 µM), inactives show at the highest dose activity change, negative = inhibition, hits mostly inhibitors; 27% of 530 active; AID 2711; also: nearly all actives have a fitted effect of over 45% in size
# RECQ1 inh-2: confirmation of human RECQ1 helicase inhibitors. Potency, µM (highest dose often 119 µM), for inactives: at the highest dose activity, negative = inhibition, hits mostly inhibitors. 15% of 1,100 active. shares compounds with RECQ1 inh-1. recombinant RECQ1 DNA unwinding, red fluorescence; also: nearly all actives have a fitted effect of over 50% in size
# The depositor's hits bear a star; i = inactive; ? = inconclusive; . = no result shown; [ ] = another dose, or the depositor's remark. Calls follow the shape of the dose curve; as a rule, active = well fitted curve in the direction sought with a large enough effect; inconclusive = small, poorly fitted or top-dose-only effect, or another doubt; inactive = no such curve, though single readings can be large; an effect the other way counts as inactive or inconclusive. Unless noted, % is scaled to controls: 0 for no effect and ±100 for the full control effect; potency is read from the fitted curve at half-maximal effect.
SMILES,BLM inh,FEN1 inhibitor,TDP1 inh,RECQ1 inh-1,APE1 inh,RECQ1 inh-2,others
Cc1ccc(N=Nc2ccc(N)cc2C)c(S(N)(=O)=O)c1,-6%,-4%,9%,i,-2%,.,
CCN(CC)S(=O)(=O)c1ccc(OC)c(NC(=O)/C=C/c2ccco2)c1,-18%,-18%,.,25µM*,-10%,-28%,
COc1ccc(C2C3=C(N=CN(CCN4CCOCC4)C3N)Oc3ccccc32)cc1OC (configuration not stated),.,.,3%,.,.,.,
N#CC1=C(N)Oc2ccc3ccc(O)cc3c2C1c1ccsc1 (configuration not stated),-3%,-22%,3%,?,-10%,50µM*,
Cc1ccc(NC(=S)NC(=O)/C=C/c2ccco2)c(O)c1,-14%,-13%,6%,?,?,-23%,
CC(=O)N1CC(O)CC1C(=O)O (configuration not stated),3%,.,.,.,.,.,
CCOC(=O)CSc1[nH]c2cc(OC)ccc2c1[N+](=O)[O-],1%,6%,-5%,11%,-6%,.,
c1nc(NCCc2cnc[nH]2)c2cc(-c3ccc4c(c3)OCO4)ccc2n1,.,.,9%,.,.,.,
CC(=O)n1cc([C@H]2C=C(C(=O)Nc3ccccc3)O[C@@H](OCc3ccc(CO)cc3)C2)c2ccccc21,-8%,-1%,6%,0.35µM*,-6%,.,RECQ1 conf=3%[114 µM];RECQ1 ADP FP=4%[91.9 µM]
CCN(CC)S(=O)(=O)c1ccc(NC(=O)CSc2nnc3c(n2)[nH]c2ccccc23)cc1,.,-4%,.,.,.,.,
COc1ccc(-c2nn(-c3ccccc3)cc2/C=C/C(=O)O)cc1[N+](=O)[O-],10%,8%,8%,?,-9%,-5%,
Cc1ccc(-c2ccc(CCC(=O)O)n2C(C)C)cc1,4%,3%,4%,-8%,-2%,.,
Nc1c(S(=O)(=O)O)cc(Nc2ccc(Cl)cc2)c2c1C(=O)c1ccccc1C2=O,?,.,29%,32µM*,?,50µM*,
O=C1CC(c2ccco2)CC(O)=C1C=Nc1cc(Cl)ccc1O (configuration not stated),-23%,-19%,?,22µM*,7.1µM*,?,
Cc1nc2c(c(=O)n1Cc1ccccc1Cl)c1nc3ccccc3nc1n2Cc1ccco1,2%,.,-4%,-4%,-6%,.,
CCCCn1cnc2c(=O)[nH]c(N)nc21,.,-1%,4%,.,.,.,RECQ1 conf=-3%[69.1 µM]
COc1ccc(N2CCN(C(=O)c3ccc(C)c(NC(=O)c4nsc5ccccc45)c3)CC2)cc1,-9%,-11%,3%,.,.,.,
N#Cc1cccc(-c2csc(N3CCC(C(N)=O)CC3)n2)c1,.,.,.,.,-10%,.,
CNC(=O)COC(=O)c1c2c(nc3ccccc13)CCC2,-12%,?,.,?,-5%,?,
CC1CN(S(=O)(=O)c2ccc(C(=O)Nc3ccc(S(=O)(=O)Nc4nccs4)cc3)cc2)CC(C)O1 (configuration not stated),-3%,-3%,4%,7%,-11%,.,RECQ1 conf=-4%;RECQ1 ADP FP=7%
CC(C)c1onc(-c2c(Cl)cccc2Cl)c1COc1ccc(/C=C/c2cccc(C(=O)O)c2)c(Cl)c1,32µM*,.,-13%,32µM*,-5%,35µM*,
NC(=O)C1CCN(c2nc(-c3cccc4sc5ccccc5c34)cs2)CC1,.,.,.,.,-3%,.,
NS(=O)(=O)c1ccc(CCNC(=O)c2ccc(Cn3c(=O)[nH]c4ccccc4c3=O)cc2)cc1,-2%,17%,0%,-2%,-5%,.,
CCOc1ccc(/C=C(\C(=O)O)c2ccc(S(=O)(=O)N3CCOCC3)s2)cc1OC,-20%,0%,-3%,1%,-7%,.,RECQ1 conf=-2%;RECQ1 ADP FP=?
O=C(O)CC/C(=C\c1ccc(N2CCOCC2)c([N+](=O)[O-])c1)c1nc2ccccc2s1,-3%,-14%,3%,i,14%,.,RECQ1 conf=?;RECQ1 ADP FP=?
SMILES,BLM inh,FEN1 inhibitor,TDP1 inh,RECQ1 inh-1,APE1 inh,RECQ1 inh-2,others
CC(C)(C)Nc1oc(-c2ccccc2)nc1-c1ccc(C(F)(F)F)cc1,0%,.,4%,1%,2%,.,
O=C1C=C(N(CCO)Cc2ccccc2)c2ccccc2C1=O,?,-18%,0%,?,-1%,?,
O=c1c2c3c(sc2nnn1Cc1ccc(F)cc1)CCCC3,0%,-12%,-5%,.,.,.,
CCN(C(=O)COC(=O)c1cccnc1)c1cccc2ccccc12,.,-17%,1%,.,-13%,.,
O=C1c2ccccc2C(=O)c2c1cccc2N(CCO)CCO,-6%,-21%,.,.,7%,.,
COc1cc(/C=C2\CCc3c2nc2ccccc2c3C(=O)O)cc(OC)c1OC,14µM*,50µM*,.,10µM*,25µM*,?,RECQ1 conf=22µM*;RECQ1 ADP FP=-10%[91.9 µM]
COc1ccc2c(c1)Oc1ncn(CCN3CCOCC3)c(=N)c1C2c1ccc(OC)c(OC)c1 (configuration not stated),.,.,2%,.,.,.,
Cc1cccc(N2CCN(C(=O)CCS(=O)(=O)c3ccc(Br)cc3)CC2C)c1 (configuration not stated),-28%,-4%,.,35µM*,-2%,40µM*,
COC(=O)c1ccc(NC(=O)COc2ccccc2C(=O)Nc2ccccc2)cc1,.,-13%,.,.,.,.,
CCN(CC)c1ccc(/C=C/C(=O)c2ccc(Br)cc2)cc1,-19%,?,.,8.9µM*,-6%,50µM*,RECQ1 conf=63µM*
COc1ccc(C(=O)Oc2cc(N)n(S(=O)(=O)c3ccccc3)n2)cc1,-4%,-1%,0%,1%,-4%,.,
